Data as given in the supplement of paper PMC10981050.
Values joined by “and” are separate entries in the source; they are usually repeats but may differ in a detail not shown here. Equal values may be shown once. Where a name gives a salt, the structure may show the parent alone.

Assays:
Assay in all cases: cell viability relative to vehicle control; higher = less cytotoxic
Details in all cases: 10 µM
K562 = system: K562
Outline: (§1)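 Each screen used CRISPR-edited mutant and wild-type clones from four leukaemia lines. Compounds were acoustically dispensed at a single 10 µM dose, and CellTiter-Glo luminescence was read after 48 h with the supernatant first removed. Viability was analysed in Genedata Screener and given as percent of the on-plate vehicle control.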

MARIMO = system: MARIMO
Outline: as §1

MOLM14 = system: MOLM14
Outline: as §1

OCI-AML2 = system: OCI-AML2
Outline: as §1

| SMILES | cell viability (K562; SRSF2 genotype: SRSF2 P95H/wt) | cell viability (K562; SRSF2 genotype: SRSF2 wt/wt) [%] | cell viability (MARIMO; SRSF2 genotype: SRSF2 P95H/wt) [%] | cell viability (MARIMO; SRSF2 genotype: SRSF2 wt/wt) [%] | cell viability (MOLM14; SRSF2 genotype: SRSF2 P95H/wt) [%] | cell viability (MOLM14; SRSF2 genotype: SRSF2 wt/wt) [%] | cell viability (OCI-AML2; SRSF2 genotype: P95H/wt) [%] | cell viability (OCI-AML2; SRSF2 genotype: wt/wt) [%] |
| --- | --- | --- | --- | --- | --- | --- | --- | --- |
| Cc1ccc2c(c1)c1c(n2CCc2ccc(C)nc2)CCN(C)C1 [Latrepirdine 2HCl] | 88.7% and 89.9% | 80.2 | 73.8 | 82 | 74.4 | 84.6 | 73.7 | 76 |
| C=C(c1ccc(C(=O)O)cc1)c1cc2c(cc1C)C(C)(C)CCC2(C)C [Bexarotene] | 84.9% and 95.7% | 87.6 | 85.7 | 106 | 89.4 | 103 | 33.3 | 63.5 |
| [F][Ti]([F])([F])[F] [Titanium tetrafluoride] | 102% and 89.4% | 98.7 | 99.2 | 105 | 97.3 | 102 | 98.9 | 99 |
| O=C1CCc2ccccc2O1 [Dihydrocoumarin] | 95.7% and 98.2% | 94.4 | 94.5 | 105 | 105 | 102 | 93.6 | 100 |
| CCc1ccc(Cc2ccc3c(c2)[C@]2(OC3)O[C@H](CO)[C@@H](O)[C@H](O)[C@H]2O)cc1 [Tofogliflozin(CSG 452)] | 81.3% and 83.7% | 81.2 | 77.3 | 88.5 | 80.2 | 82.5 | 93.8 | 85.6 |
| Cc1[nH]c(=O)c(C#N)cc1-c1ccncc1 [Milrinone (Primacor)] | 102% and 97.3% | 94.1 | 96.1 | 93.1 | 98.8 | 99.1 | 101 | 96 |
| N=C1NC(=O)/C(=C/c2ccc(O)cc2)S1 [Mirin] | 93.7% and 96.5% | 101 | 86.4 | 87.3 | 76.5 | 85.1 | 64.9 | 71 |
| C[C@H]1[C@H](NC(=O)/C(=N\OC(C)(C)C(=O)O)c2csc(N)n2)C(=O)N1S(=O)(=O)O [Aztreonam (Azactam, Cayston)] | 106% and 99.5% | 109 | 96.8 | 112 | 103 | 108 | 98.4 | 104 |
| O=Cc1ccc(O[C@@H]2O[C@H](CO)[C@@H](O)[C@@H](O)[C@H]2O)cc1 [Helicide] | 99% and 102% | 103 | 96 | 99.9 | 97.8 | 104 | 99.8 | 96.5 |
| C[C@@H]1O[C@@H](O[C@H]2[C@H](Oc3cc(O)c(C(=O)CCc4ccc(O)cc4)c(O)c3)O[C@H](CO)[C@@H](O)[C@@H]2O)[C@H](O)[C@H](O)[C@H]1O [Naringin Dihydrochalcone (Naringin DC)] | 99.7% and 107% | 94.5 | 102 | 105 | 98.4 | 104 | 96.8 | 111 |
| C/C=C(/C)C(=O)O[C@H]1[C@@H](OC(C)=O)c2c(ccc3ccc(=O)oc23)OC1(C)C [(+)-Praeruptorin A] | 92.3% and 98.4% | 90.2 | 84.5 | 93.9 | 82.8 | 93.3 | 90.3 | 104 |
| CO[C@H]1/C=C\C=C(/C)C(=O)NC2=CC(=O)C(NCCN(C)C)=C(C[C@@H](C)C[C@H](OC)[C@H](O)[C@@H](C)/C=C(\C)[C@@H]1OC(N)=O)C2=O [17-DMAG HCl (Alvespimycin)] | 14% and 15.5% | 24 | 28.1 | 22.5 | 0.45 | 0.4 | 3.25 | 12 |
| CCCCCOc1ccccc1/C(=C\SC)n1ccnc1 [Neticonazole Hydrochloride] | 66.4% and 59.1% | 68.9 | 45.7 | 39 | 59.7 | 54.8 | 25.7 | 26 |
| C=CS(=O)(=O)NC1CCN(C(=O)CNc2cc(I)c(Cl)cc2OC)CC1 [K-Ras(G12C) inhibitor 9] | 22.4% and 31% | 82.8 | 36.4 | 81.1 | 60.6 | 84.1 | 22.1 | 30 |
| Cc1ccccc1C(OCCN(C)C)c1ccccc1 (stereo unspecified) [Orphenadrine Hydrochloride] | 99.9% and 97.1% | 101 | 86.2 | 92.2 | 100 | 103 | 101 | 98.8 |
| O=c1[nH]cnc2ccccc12 [4-Hydroxyquinazoline] | 99.8% and 93.6% | 96.8 | 93.8 | 92.2 | 106 | 95.5 | 99.6 | 92.6 |
| CO/N=C(\C(=O)N[C@@H]1C(=O)N2C(C(=O)OC(C)OC(C)=O)=C(COC(N)=O)CS[C@H]12)c1ccco1 (stereo partly specified) [Cefuroxime axetil] | 103% and 102% | 96.2 | 99.6 | 104 | 101 | 107 | 111 | 105 |
| COc1ccc2[nH]cc(/C=C3\C(=O)Nc4ccc(NC(=O)CCN5CCCCC5)cc43)c2c1 | 7.59% and 11% | 8.26 | 37.9 | 33.6 | 0.75 | 0.77 | 0.4 | 0.72 |
| CC[C@H](c1ccc(O)cc1)[C@@H](CC)c1ccc(O)cc1 [Hexestrol (Bibenzyl)] | 96.8% and 102% | 96.9 | 94.6 | 101 | 99.7 | 103 | 100 | 91.9 |
| CCOCCn1c(N2CCCN(C)CC2)nc2ccccc21 [Emedastine] | 100% and 96.7% | 101 | 101 | 107 | 102 | 107 | 114 | 104 |
| c1cncc(-c2cn[nH]n2)c1 | 78.5% and 56.7% | 64.2 | 88.4 | 96.6 | 88.6 | 99.2 | 31.8 | 34.6 |

| SMILES | cell viability (K562; SRSF2 genotype: SRSF2 P95H/wt) | cell viability (K562; SRSF2 genotype: SRSF2 wt/wt) [%] | cell viability (MARIMO; SRSF2 genotype: SRSF2 P95H/wt) [%] | cell viability (MARIMO; SRSF2 genotype: SRSF2 wt/wt) [%] | cell viability (MOLM14; SRSF2 genotype: SRSF2 P95H/wt) [%] | cell viability (MOLM14; SRSF2 genotype: SRSF2 wt/wt) [%] | cell viability (OCI-AML2; SRSF2 genotype: P95H/wt) [%] | cell viability (OCI-AML2; SRSF2 genotype: wt/wt) [%] |
| --- | --- | --- | --- | --- | --- | --- | --- | --- |
| CCc1c2c(nc3ccc(OC(=O)N4CCC(N5CCCCC5)CC4)cc13)-c1cc3c(c(=O)n1C2)COC(=O)[C@]3(O)CC [Irinotecan HCl Trihydrate (Campto)] | 59.7% and 76.8% | 63.1 | 6.18 | 6.47 | 15.1 | 4.24 | 3.79 | 2.87 |
| Fc1ccc(CNc2ncnc3ccc(F)cc23)cc1 [Spautin-1] | 66.5% and 63.9% | 66.7 | 54.7 | 41.1 | 51.3 | 59.4 | 35.6 | 31.5 |
| CCOc1cc([C@@H](CS(C)(=O)=O)N2C(=O)c3cccc(NC(C)=O)c3C2=O)ccc1OC | 102% and 98.7% | 94.5 | 99.5 | 92.5 | 98 | 94.9 | 90.1 | 94.7 |
| Nc1ncn([C@@H]2O[C@H](CO)[C@@H](O)[C@H]2O)c(=O)n1 [Azacitidine (Vidaza)] | 47.4% and 45.7% | 52.2 | 45.5 | 52.8 | 45.7 | 40.3 | 35.8 | 34.3 |
| COC(=O)N(C)c1c(N)nc(-c2nn(Cc3ccccc3F)c3ncccc23)nc1N [Riociguat (BAY 63-2521)] | 89.6% and 89.1% | 82.6 | 85 | 99 | 90.2 | 94 | 96.3 | 108 |
| Cn1cc(C2=C(c3cccc(N)c3)C(=O)NC2=O)c2ccccc21 | 51.4% and 36.7% | 58.5 | 65.4 | 86 | 59.8 | 72.1 | 78.8 | 101 |
| O=C(Nc1cccc2cccnc12)c1ccc(N2C(=O)C3C4C=CC(C4)C3C2=O)cc1 (stereo not drawn) [IWR-1-endo] | 95.8% and 94% | 101 | 100 | 103 | 111 | 118 | 97.9 | 98.8 |
| CCCC(=O)Nc1ccc(OCC(O)CNC(C)C)c(C(C)=O)c1 (stereo unspecified) [Acebutolol HCl] | 96.2% and 86.2% | 86.2 | 97.3 | 95.1 | 92.4 | 93.3 | 94.9 | 91.7 |
| CCCc1nc(C)c2c(=O)[nH]c(-c3cc(S(=O)(=O)N4CCN(CC)CC4)ccc3OCC)nn12 [Vardenafil Hydrochloride Trihydrate (Vivanza] | 99.1% and 107% | 97.1 | 110 | 108 | 105 | 106 | 135 | 115 |
| CCOP(=O)(OCC)C(=Cc1cc(C(C)(C)C)c(O)c(C(C)(C)C)c1)P(=O)(OCC)OCC | 77.8% and 87.5% | 84.6 | 90.4 | 93 | 88.8 | 71.6 | 90.9 | 97 |
| O=Cc1ccc(CO)o1 [5-Hydroxymethylfurfural] | 91.8% and 86.8% | 84 | 85 | 95.1 | 86.9 | 91.3 | 85.6 | 92.7 |
| CC/C(=C(\c1ccccc1)c1ccc(OCCN(C)C)cc1)c1ccccc1 [Tamoxifen Citrate (Nolvadex)] | 82.2% and 76.4% | 93 | 80 | 74.3 | 74.5 | 81.8 | 69.7 | 74.5 |
| COC(=O)[C@H](O)[C@@H](NC(=O)c1ccccc1)c1ccccc1 | 108% and 104% | 107 | 108 | 103 | 98.1 | 106 | 104 | 110 |
| CC(C)NCC(O)COc1ccc(COCCOC(C)C)cc1 (stereo unspecified) [Bisoprolol fumarate] | 94.1% and 90.5% | 89.9 | 93.2 | 94.5 | 83.8 | 91.5 | 93.6 | 99.8 |
| C[C@H]1[C@H](C)CC[C@]2(C(=O)O[C@@H]3O[C@H](CO[C@@H]4O[C@H](CO)[C@@H](O[C@@H]5O[C@@H](C)[C@H](O)[C@@H](O)[C@H]5O)[C@H](O)[C@H]4O)[C@@H](O)[C@H](O)[C@H]3O)CC[C@]3(C)C(=CC[C@@H]4[C@@]5(C)C[C@@H](O)[C@H](O)[C@@](C)(CO)[C@@H]5[C@H](O)C[C@]43C)[C@H]12 [Madecassoside] | 106% and 105% | 103 | 99.8 | 111 | 97.8 | 106 | 99.9 | 110 |
| O=C(C=Cc1ccccc1)NC(NC(=S)Nc1ccc(Cl)cc1)C(Cl)(Cl)Cl (stereo unspecified) | 81.5% and 86.5% | 86.9 | 102 | 104 | 90.4 | 96 | 99.1 | 100 |
| OC1OC[C@@H](O)[C@@H](O)[C@@H]1O (stereo partly drawn) [D(-)-Arabinose] | 111% and 100% | 118 | 110 | 109 | 100 | 111 | 116 | 117 |
| CN(C)C(=O)/C(C#N)=C/c1ccc(-c2nc3cnc4[nH]ccc4c3n2C2CCCCC2)o1 | 99.3% and 98.8% | 98.6 | 80.9 | 89.3 | 49.5 | 71 | 71.5 | 71.5 |
| N[C@@H](Cc1c[nH]c2ccc(O)cc12)C(=O)O [5-hydroxytryptophan (5-HTP)] | 106% and 102% | 94.2 | 99.8 | 103 | 93.3 | 99.1 | 94.5 | 104 |
| CC(C)OC(=O)CCC/C=C\C[C@@H]1[C@@H](CC[C@@H](O)CCc2ccccc2)[C@H](O)C[C@@H]1O [Latanoprost] | 93% and 96.4% | 90.1 | 89.6 | 92.5 | 88 | 103 | 97.8 | 98.3 |
| Nc1cc(C(F)(F)F)c(-c2cc(N3CCOCC3)nc(N3CCOCC3)n2)cn1 | 30.2% and 37.9% | 31.9 | 23.2 | 20.3 | 11.9 | 11 | 11.6 | 15.7 |
